Test results reported in PubChem BioAssay AID1159580 (chemical genetic matrix, 2015).
Values joined by “and” are separate entries in the source; they are usually repeats but may differ in a detail not shown here. Equal values may be shown once. In all, about 5,500 compounds went through this assay and about 2,000 (36%) were called active. Roughly 18% stayed inconclusive and do not appear here. No stated cut-off is given here; in the data, active means normalized growth mostly below about 0.91 (no sharp cut-off); inconclusive means no clear call, values can overlap the other calls; inactive means mostly above about 0.92. Some of the results follow.

Test: chemical genetic growth profiling, strain panel (AID 1159580);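 further: tested at 20 µM; growth read once vehicle control cultures reached saturation at 30 °C; 1 = growth at the plate median or of vehicle wells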
Conditions: growth OD

Measured: normalized growth

CN1C(=O)CCS(=O)(=O)C1c1ccc(Cl)cc1 (stereo unspecified)
inactive: S. cerevisiae deletion strains, locus YJR075W, strain HOC1, stronger effect = lower value 1.04 and 1.02 | S. cerevisiae deletion strains, locus YKL009W, strain mrt4, stronger effect = lower value 1.03 | S. cerevisiae deletion strains, locus YKL068W, stronger effect = lower value 1.01 | S. cerevisiae deletion strains, locus YKL085W, strain MDH1 (second series), stronger effect = lower value 1.01 | S. cerevisiae deletion strains, locus YKL085W, strain MDH1, stronger effect = lower value 1.01 | S. cerevisiae deletion strains, locus YKL160W, strain elf1, stronger effect = lower value 1.02 | S. cerevisiae deletion strains, locus YKL190W, strain CNB1, stronger effect = lower value 1.01 | S. cerevisiae deletion strains, locus YKR001C, strain vps1, stronger effect = lower value 1.01 | S. cerevisiae deletion strains, locus YKR026C, strain gcn3, stronger effect = lower value 0.976 | S. cerevisiae deletion strains, locus YKR091W, strain srl3, stronger effect = lower value 0.984 | S. cerevisiae deletion strains, locus YLL001W, strain dnm1, stronger effect = lower value 0.979 | S. cerevisiae deletion strains, locus YLL026W, stronger effect = lower value 0.999 | S. cerevisiae deletion strains, locus YLL041C, strain sdh2, stronger effect = lower value 0.984 | S. cerevisiae deletion strains, locus YLR027C, strain aat2, stronger effect = lower value 0.998 | S. cerevisiae deletion strains, locus YLR039C, strain RIC1, stronger effect = lower value 1.04 | S. cerevisiae deletion strains, locus YLR058C, strain SHM2, stronger effect = lower value 1.01 | S. cerevisiae deletion strains, locus YLR102C, strain apc9, stronger effect = lower value 1.01 | S. cerevisiae deletion strains, locus YLR113W, strain HOG1, stronger effect = lower value 0.99 | S. cerevisiae deletion strains, locus YLR221C, strain rsa3, stronger effect = lower value 0.978 | S. cerevisiae deletion strains, locus YLR258W, strain gsy2, stronger effect = lower value 0.988 | S. cerevisiae deletion strains, locus YLR262C, strain YPT6 (second series), stronger effect = lower value 0.987 | S. cerevisiae deletion strains, locus YLR262C, strain YPT6, stronger effect = lower value 1.06 | S. cerevisiae deletion strains, locus YLR268W, strain sec22, stronger effect = lower value 1.06 | S. cerevisiae deletion strains, locus YLR320W, strain mms22, stronger effect = lower value 0.939 | S. cerevisiae deletion strains, locus YLR330W, strain CHS5, stronger effect = lower value 1.01 | S. cerevisiae deletion strains, locus YLR342W, strain FKS1 (second series), stronger effect = lower value 1.01 | S. cerevisiae deletion strains, locus YLR342W, strain FKS1, stronger effect = lower value 1.01 | S. cerevisiae deletion strains, locus YLR357W, strain rsc2, stronger effect = lower value 0.954 | S. cerevisiae deletion strains, locus YLR370C, strain arc18, stronger effect = lower value 0.991 | S. cerevisiae deletion strains, locus YLR371W, strain rom2, stronger effect = lower value 1.02 | S. cerevisiae deletion strains, locus YLR384C, strain iki3, stronger effect = lower value 0.996 | S. cerevisiae deletion strains, locus YLR418C, strain cdc73, stronger effect = lower value 1.02 | S. cerevisiae deletion strains, locus YML016C, strain PPZ1, stronger effect = lower value 1.01 | S. cerevisiae deletion strains, locus YML032C, strain rad52, stronger effect = lower value 1.04 | S. cerevisiae deletion strains, locus YML120C, strain ndi1, stronger effect = lower value 0.948 | S. cerevisiae deletion strains, locus YML124C, strain tub3, stronger effect = lower value 1.01 | S. cerevisiae deletion strains, locus YMR058W, strain fet3, stronger effect = lower value 0.979 | S. cerevisiae deletion strains, locus YMR078C, strain ctf18, stronger effect = lower value 1.02 | S. cerevisiae deletion strains, locus YMR125W, strain sto1, stronger effect = lower value 0.982 | S. cerevisiae deletion strains, locus YMR129W, stronger effect = lower value 0.974 | S. cerevisiae deletion strains, locus YMR205C, strain PFK2, stronger effect = lower value 0.947 | S. cerevisiae deletion strains, locus YMR223W, strain ubp8, stronger effect = lower value 1 | S. cerevisiae deletion strains, locus YMR231W, strain pep5, stronger effect = lower value 0.987 | S. cerevisiae deletion strains, locus YMR263W, strain SAP30, stronger effect = lower value 1.02 and 0.996 | S. cerevisiae deletion strains, locus YMR307W, strain GAS1, stronger effect = lower value 1 and 0.99 | S. cerevisiae deletion strains, locus YNL067W, strain RPL9B, stronger effect = lower value 1.03 | S. cerevisiae deletion strains, locus YNL071W, strain lat1, stronger effect = lower value 0.979 | S. cerevisiae deletion strains, locus YNL128W, strain TEP1, stronger effect = lower value 1.03 | S. cerevisiae deletion strains, locus YNL153C, strain GIM3, stronger effect = lower value 1.02 and 0.995 | S. cerevisiae deletion strains, locus YNL175C, strain NOP13, stronger effect = lower value 1.01 | S. cerevisiae deletion strains, locus YNL183C, strain NPR1, stronger effect = lower value 0.883 | S. cerevisiae deletion strains, locus YNL197C, strain WHI3, stronger effect = lower value 1 | S. cerevisiae deletion strains, locus YNL209W, strain ssb2, stronger effect = lower value 0.984 | S. cerevisiae deletion strains, locus YNL224C, strain SQS1, stronger effect = lower value 1 | S. cerevisiae deletion strains, locus YNL233W, strain BNI4, stronger effect = lower value 1.02 | S. cerevisiae deletion strains, locus YNL248C, strain rpa49, stronger effect = lower value 1.03 | S. cerevisiae deletion strains, locus YNL250W, strain rad50, stronger effect = lower value 1.01 | S. cerevisiae deletion strains, locus YNL271C, strain bni1, stronger effect = lower value 1.02 | S. cerevisiae deletion strains, locus YNL298W, strain CLA4, stronger effect = lower value 1.02 | S. cerevisiae deletion strains, locus YNL307C, strain MCK1, stronger effect = lower value 1.01 | S. cerevisiae deletion strains, locus YNL322C, strain KRE1 (second series), stronger effect = lower value 1 | S. cerevisiae deletion strains, locus YNL322C, strain KRE1, stronger effect = lower value 1.01 | S. cerevisiae deletion strains, locus YNR049C, strain mso1, stronger effect = lower value 0.992 | S. cerevisiae deletion strains, locus YNR052C, strain pop2, stronger effect = lower value 1.02 | S. cerevisiae deletion strains, locus YOL006C, strain TOP1, stronger effect = lower value 1.1 | S. cerevisiae deletion strains, locus YOL012C, strain htz1 0.9 | S. cerevisiae deletion strains, locus YOL147C, strain pex11, stronger effect = lower value 1.01 | S. cerevisiae deletion strains, locus YOR001W, strain rrp6, stronger effect = lower value 0.94 | S. cerevisiae deletion strains, locus YOR061W, strain CKA2, stronger effect = lower value 1.01 | S. cerevisiae deletion strains, locus YOR069W, strain VPS5, stronger effect = lower value 1.01 | S. cerevisiae deletion strains, locus YOR070C, strain gyp1, stronger effect = lower value 0.993 | S. cerevisiae deletion strains, locus YOR080W, strain dia2, stronger effect = lower value 0.982 | S. cerevisiae deletion strains, locus YOR083W, strain WHI5 (second series), stronger effect = lower value 1.03 | S. cerevisiae deletion strains, locus YOR083W, strain WHI5, stronger effect = lower value 0.994 | S. cerevisiae deletion strains, locus YOR106W, strain vam3, stronger effect = lower value 1.02 | S. cerevisiae deletion strains, locus YOR136W, strain idh2, stronger effect = lower value 1.01 | S. cerevisiae deletion strains, locus YOR144C, strain elg1, stronger effect = lower value 1.01 | S. cerevisiae deletion strains, locus YOR184W, strain ser1, stronger effect = lower value 1.01 | S. cerevisiae deletion strains, locus YOR231W, strain MKK1, stronger effect = lower value 0.996 | S. cerevisiae deletion strains, locus YOR265W, strain rbl2, stronger effect = lower value 0.982 | S. cerevisiae deletion strains, locus YOR270C, strain vph1, stronger effect = lower value 0.992 | S. cerevisiae deletion strains, locus YOR290C, strain snf2, stronger effect = lower value 1.01 | S. cerevisiae deletion strains, locus YOR316C, strain cot1, stronger effect = lower value 1.01 | S. cerevisiae deletion strains, locus YPL051W, strain arl3, stronger effect = lower value 1.03 | S. cerevisiae deletion strains, locus YPL055C, strain LGE1, stronger effect = lower value 1.05 and 1.03 | S. cerevisiae deletion strains, locus YPL078C, strain atp4, stronger effect = lower value 1.01 | S. cerevisiae deletion strains, locus YPL106C, strain sse1, stronger effect = lower value 0.952 | S. cerevisiae deletion strains, locus YPL240C, strain hsp82, stronger effect = lower value 0.981 | S. cerevisiae deletion strains, locus YPL241C, strain CIN2, stronger effect = lower value 1 and 1.01 | S. cerevisiae deletion strains, locus YPL256C, strain CLN2, stronger effect = lower value 0.956 | S. cerevisiae deletion strains, locus YPR119W, strain clb2, stronger effect = lower value 1.02 | S. cerevisiae deletion strains, locus YPR141C, strain kar3, stronger effect = lower value 1.01 | S. cerevisiae deletion strains, locus YPR163C, strain tif3, stronger effect = lower value 1.02 | S. cerevisiae deletion strains, locus YPR167C, strain met16, stronger effect = lower value 1.01 | S. cerevisiae deletion strains, strain wtn01, stronger effect = lower value 1.03 | S. cerevisiae strains, strain wild type, stronger effect = lower value 1.02
